A short description of experiment [1]: E. coli DRC41 culture turbidity changes, primary screen, E. coli filamentation inducer project, strain DRC41, OD650, 48 h (AID 1152).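 Also: E. coli MC1000 strain DRC41 lacking acrAB efflux pump and sulA.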 To be noted: E. coli DRC41 (acrAB sulA), higher = more signal, called active from +8 up or from −8 down.
Experiment [2] can be described thus: small-molecule binders of probe aLefty1, primary screen, biochemical, small-molecule microarray, 635/667 nm fluorescence (AID 1153).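 Also: score merges spot fluorescence with signal-to-noise ratio from the scanned slide images.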 The settings on record: higher = more signal.
The nature of experiment [3]: PSAC antagonists in infected red cells, primary screen, cell-based, P. falciparum Indochina, OD700, 1 h (AID 1154). The settings on record: P. falciparum Indochina infected RBC osmotic lysis, higher = more signal, called active from +8 up or from −8 down.
Experiment [4] in a line: PSAC antagonists in infected red cells, primary screen, cell-based, P. falciparum Indochina, OD700, 2 h (AID 1155).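 Also: lysis reports solute entry through the parasite surface anion channel PSAC; channel blockers reduce lysis of infected cells.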 To be noted: P. falciparum Indochina infected erythrocytes, osmotic lysis OD700; higher = more signal, called active from +8 up or from −8 down.
Experiment [5] can be described thus: osmotic lysis modulators in infected erythrocytes, primary screen, PSAC antagonist project, cell-based, P. falciparum Indochina, OD700, 3 h (AID 1156). The settings on record: higher = more signal, called active from +8 up or from −8 down.
Experiment [6] in a line: PSAC antagonists in infected red cells, primary screen, cell-based, P. falciparum Indochina, OD700, 18 h (AID 1157). To be noted: P. falciparum Indochina infected erythrocytes, osmotic lysis OD700, 18 h; higher = more signal, called active from +8 up or from −8 down.
The nature of experiment [7]: modulators of S6 phosphorylation in cells, primary screen, cell-based, A549, cytoblot, luminescence, serum-stimulated (AID 1158).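 Also: serum-stimulated A549 lung adenocarcinoma cells; signal is phosphorylated S6 detected by cytoblot immunostaining with HRP secondary.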 To be noted: A549 phospho-S6 cytoblot, 5 h, higher = more signal.
Experiment [8] addresses NADPH oxidase 2 (Homo sapiens) (UniProt P04839). Nature of the experiment: NOX2-dependent H2O2 signal modulators, primary screen, NOX inhibitor project, cell-based, HEK293-NOX2, PMA-stimulated, Amplex Red fluorescence (AID 1159). Also: test concentration not given here. The settings on record: 45 min, higher = more signal, called active from +8 up or from −8 down.
For experiment [9], the target named is NADPH oxidase 4 (Homo sapiens) (UniProt Q9NPH5). Nature of the experiment: NOX4-dependent H2O2 signal modulators, primary screen, NOX inhibitor project, cell-based, HEK293-NOX4, tetracycline-induced, Amplex Red fluorescence (AID 1160). To be noted: 45 min, higher = more signal, called active from +8 up or from −8 down.
Experiment [10] has as its target NADPH oxidase 5 (Homo sapiens) (UniProt Q96PH1). Nature of the experiment: NOX5-dependent H2O2 signal modulators, primary screen, NOX inhibitor project, cell-based, HEK293-NOX5, Amplex Red fluorescence (AID 1161). To be noted: HEK293-NOX5, ionomycin, 45 min, higher = more signal.
Experiment [11] is described as follows: A549 cell viability effects, profiling panel, calcein-AM fluorescence, 48 h, basal (AID 1162). Also: test concentration not given here. The settings on record: higher = more signal.
Experiment [12] can be described thus: adipocyte viability effects, profiling panel, cell-based, 3T3-L1 adipocytes, calcein-AM fluorescence, 48 h, basal (AID 1163). Also: test concentration not given here. To be noted: 3T3-L1 adipocytes viability, higher = more signal.
The nature of experiment [13]: HepG2 cell viability effects, profiling panel, calcein-AM fluorescence, 48 h, basal (AID 1164). Also: test concentration not given here. To be noted: higher = more signal.
The nature of experiment [14]: MM1S cell viability effects, profiling panel, calcein-AM fluorescence, 48 h, basal (AID 1165).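 Also: viability of MM1S multiple myeloma cells under basal unstimulated conditions; test concentration not given here.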 The settings on record: higher = more signal.
Experiment [15] is described as follows: basal RPMI8226 viability, no added stimulus, profiling panel, cell-based, calcein-AM fluorescence, 48 h, PK04 Diversity Set (AID 1166).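 Also: cells grown under basal conditions without added stimulus; test concentration not given here.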 The settings on record: RPMI8226 myeloma viability, higher = more signal.
Experiment [16] in a line: basal HepG2 mitochondrial membrane potential changes, profiling panel, cell-based, JC-1 fluorescence, 24 h, 100 nL compound (AID 1167). Also: test concentration not given here. The settings on record: higher = more signal.
The nature of experiment [17]: basal 3T3-L1 adipocyte mitochondrial potential changes, profiling panel, cell-based, JC-1 fluorescence, 3T3-L1 adipocytes, 24 h, 100 nL compound (AID 1168). Also: test concentration not given here. To be noted: JC-1 mitochondrial fluorescence, higher = more signal, called active from +8 up or from −8 down.
Experiment [18] is described as follows: basal RPMI8226 mitochondrial membrane potential changes, profiling panel, cell-based, JC-1 fluorescence, 24 h, 100 nL compound (AID 1169). Also: test concentration not given here. The settings on record: RPMI8226 myeloma, JC-1 mitochondrial potential fluorescence, higher = more signal.
The nature of experiment [19]: basal MM1S mitochondrial membrane potential changes, profiling panel, cell-based, JC-1 fluorescence, 24 h, 100 nL compound (AID 1170). Also: test concentration not given here. The settings on record: higher = more signal.
The nature of experiment [20]: A549 lung cancer cell viability effects, profiling panel, resazurin fluorescence, 24 h, PK04 Diversity Set (AID 1171). Also: test concentration not given here. The settings on record: higher = more signal, called active from +8 up or from −8 down. A general note: The colour change of resazurin is a common sign of viable cells or microbes.

Active and inactive are the calls of the source.

Chain of NADPH oxidase 5 (Homo sapiens) (Q96PH1 whole entry, looked up): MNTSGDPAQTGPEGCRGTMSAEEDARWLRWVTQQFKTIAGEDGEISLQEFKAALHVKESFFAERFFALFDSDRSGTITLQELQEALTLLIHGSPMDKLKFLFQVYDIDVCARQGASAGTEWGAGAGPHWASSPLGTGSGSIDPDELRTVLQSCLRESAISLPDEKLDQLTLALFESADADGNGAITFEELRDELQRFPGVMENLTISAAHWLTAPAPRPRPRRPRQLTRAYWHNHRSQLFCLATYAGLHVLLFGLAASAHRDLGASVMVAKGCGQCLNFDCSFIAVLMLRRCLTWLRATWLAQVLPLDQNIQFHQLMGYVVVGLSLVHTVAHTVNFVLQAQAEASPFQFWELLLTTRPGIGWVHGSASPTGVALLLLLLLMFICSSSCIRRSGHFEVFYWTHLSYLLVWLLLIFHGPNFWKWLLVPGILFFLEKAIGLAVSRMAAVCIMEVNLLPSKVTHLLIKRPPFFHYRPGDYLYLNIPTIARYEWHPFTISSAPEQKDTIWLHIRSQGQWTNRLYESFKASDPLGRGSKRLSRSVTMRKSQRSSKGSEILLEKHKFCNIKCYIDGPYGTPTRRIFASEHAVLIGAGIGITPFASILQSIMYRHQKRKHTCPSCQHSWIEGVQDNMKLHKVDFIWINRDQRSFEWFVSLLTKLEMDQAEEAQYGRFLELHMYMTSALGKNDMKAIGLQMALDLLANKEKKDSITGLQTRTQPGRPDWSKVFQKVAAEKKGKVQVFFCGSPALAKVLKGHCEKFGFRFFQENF
Chain of NADPH oxidase 2 (Homo sapiens) (P04839 whole entry, looked up): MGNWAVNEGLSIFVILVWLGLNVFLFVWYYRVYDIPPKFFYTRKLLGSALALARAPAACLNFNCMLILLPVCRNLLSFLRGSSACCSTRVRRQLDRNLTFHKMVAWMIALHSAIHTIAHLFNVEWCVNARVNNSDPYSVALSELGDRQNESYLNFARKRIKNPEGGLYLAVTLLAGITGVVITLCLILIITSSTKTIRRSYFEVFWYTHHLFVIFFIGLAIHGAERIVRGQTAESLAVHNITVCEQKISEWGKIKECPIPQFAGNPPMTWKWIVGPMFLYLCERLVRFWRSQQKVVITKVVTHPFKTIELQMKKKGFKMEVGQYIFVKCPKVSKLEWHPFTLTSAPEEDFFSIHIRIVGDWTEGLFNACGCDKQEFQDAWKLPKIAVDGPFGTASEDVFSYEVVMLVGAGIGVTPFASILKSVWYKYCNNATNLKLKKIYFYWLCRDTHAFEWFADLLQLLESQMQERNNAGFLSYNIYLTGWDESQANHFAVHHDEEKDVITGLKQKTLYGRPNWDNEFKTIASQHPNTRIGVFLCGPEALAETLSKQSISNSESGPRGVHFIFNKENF
Chain of NADPH oxidase 4 (Homo sapiens) (Q9NPH5 whole entry, looked up): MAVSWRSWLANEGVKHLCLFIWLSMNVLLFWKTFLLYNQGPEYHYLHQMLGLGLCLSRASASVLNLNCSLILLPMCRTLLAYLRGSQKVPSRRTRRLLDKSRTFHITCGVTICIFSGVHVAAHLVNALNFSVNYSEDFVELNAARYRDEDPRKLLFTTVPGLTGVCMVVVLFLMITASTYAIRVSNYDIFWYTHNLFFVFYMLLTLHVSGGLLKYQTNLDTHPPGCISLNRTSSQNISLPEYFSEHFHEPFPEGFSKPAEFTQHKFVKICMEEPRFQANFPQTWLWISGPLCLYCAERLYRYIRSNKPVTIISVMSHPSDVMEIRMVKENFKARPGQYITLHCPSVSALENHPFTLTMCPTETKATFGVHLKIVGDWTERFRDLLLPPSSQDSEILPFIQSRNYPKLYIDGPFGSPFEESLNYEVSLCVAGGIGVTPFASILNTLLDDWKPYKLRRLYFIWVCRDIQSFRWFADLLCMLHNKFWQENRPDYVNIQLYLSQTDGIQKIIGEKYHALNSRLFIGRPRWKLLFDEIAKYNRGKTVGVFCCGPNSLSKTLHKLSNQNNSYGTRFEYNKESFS

With `CO[C@H]1O[C@H](CO)[C@@H](OC(=O)Nc2ccccc2)[C@H](OC(=O)Nc2ccccc2)[C@H]1OC(=O)Nc1ccccc1`, the z-score in [1] was 0.492 (inactive); in experiment [3], 4.11 (inactive); in [4], 1.04 (inactive); in experiment [5] it was 0.406 (inactive); in [6], 0.912 (inactive); in experiment [7] it was 0.22. Further, the z-score in experiment [8] is -7.66 (inactive); in experiment [9] it was -1.15 (inactive); in experiment [10], -2.32; in experiment [11], -1.27; in [12], 0.416; in experiment [13], -1.92. Besides, the z-score in experiment [14] was -0.77; in experiment [15], -3.14; in [16], 0.292; in experiment [17] it was 0.0293 (inactive); in experiment [18] it was -0.77; in experiment [19], -1.06. For the same molecule, in experiment [20], the z-score is -3.04 (inactive). Besides, in experiment [2], the composite z-score was found to be 0.264.
Regarding `COCCOC(=O)N1C(=O)[C@@]2(c3cc(C#CCC(C(=O)OC)C(=O)OC)ccc31)[C@H](c1ccc(O)cc1)N1[C@H](c3ccccc3)[C@H](c3ccccc3)OC(=O)[C@H]1[C@@H]2C(=O)Nc1nc2ccccc2s1`, the z-score was 0.306 (inactive) in experiment [1]; 2.75 (inactive) in [3]; 0.666 (inactive) in experiment [4]; 0.34 (inactive) in experiment [5]; 0.802 (inactive) in [6]; -0.286 in experiment [7]. Further, the z-score in experiment [8] is 1.1 (inactive); in [9], -1.09 (inactive); in [10], 0.698; in experiment [11] it was -0.451; in experiment [12], 0.982; in [13], -0.0867. Further, the z-score in experiment [14] was 0.121; in experiment [15], -0.6; in experiment [16] it was -1.18; in [17], -1.98 (inactive); in experiment [18], -0.164; in [19], 0.0358. Moreover, the z-score in [20] was 0.066 (inactive). Also, the composite z-score in experiment [2] is 0.251.
As to `CN1C(=O)C2C(C1=O)C1C=C(CCCO)C2C(C2CC2)N1Cc1cccc(OC(F)(F)F)c1` (stereo not given), the z-score is -0.771 (inactive) in [1]; 1.34 (inactive) in experiment [3]; 0.505 (inactive) in experiment [4]; 0.627 (inactive) in experiment [5]; 0.402 (inactive) in [6]; -0.546 in experiment [7]. Besides, the z-score in experiment [8] is 0.561 (inactive); in experiment [9], 0.568 (inactive); in [10], 1.2; in experiment [11], -0.379; in experiment [12] it was 0.116; in experiment [13] it was -0.814. The z-score in experiment [14] was -0.517; in experiment [15], -0.781; in experiment [16], 0.217; in [17], -0.423 (inactive); in experiment [18], -0.00892; in experiment [19] it was 0.389. In addition, the z-score in [20] was -0.0655 (inactive). The composite z-score in experiment [2] is -0.295.
`O=C1O[C@@H](c2ccccc2)[C@@H](c2ccccc2)N2[C@@H](c3ccccc3OCCO)[C@]3(C(=O)Nc4ccc(C#CCCO)cc43)[C@@H](C(=O)NC[C@H](O)c3ccccc3)[C@H]12`: the z-score in experiment [1] is 0.54 (inactive); in experiment [3], 1.54 (inactive); in [4], 0.913 (inactive); in experiment [5], -1.33 (inactive); in [6], 1.28 (inactive); in experiment [7] it was -0.471. Also, the z-score is 1.59 (inactive) in [8]; 0.462 (inactive) in experiment [9]; 0.689 in [10]; -0.31 in experiment [11]; 0.323 in experiment [12]; 0.997 in experiment [13]. Further, the z-score in experiment [14] was 0.16; in experiment [15] it was -0.0269; in [16], -1.16; in [17] it was 0.00583 (inactive); in experiment [18], -0.471; in experiment [19], -0.596. In addition, in experiment [20], the z-score was 0.682 (inactive). This molecule also returned a composite z-score in experiment [2] of 1.63.
`O=C1O[C@@H](c2ccccc2)[C@@H](c2ccccc2)N2[C@@H](c3ccc(OCCO)cc3)[C@]3(C(=O)Nc4ccc(C#CCCO)cc43)[C@@H](C(=O)O)[C@H]12`: the z-score in experiment [1] was 0.624 (inactive); in experiment [3] it was 1.93 (inactive); in experiment [4] it was -0.0017 (inactive); in experiment [5], 0.88 (inactive); in experiment [6] it was -0.097 (inactive); in experiment [7], -0.197. The z-score in [8] was 2.08 (inactive); in experiment [9] it was 0.716 (inactive); in [10] it was 1.1; in experiment [11] it was 1.35; in [12] it was -0.997; in experiment [13], 0.831. For the same molecule, the z-score was 0.942 in [14]; 0.926 in experiment [15]; -0.498 in experiment [16]; -0.382 (inactive) in experiment [17]; 0.284 in [18]; -0.811 in [19]. Also, the z-score in [20] was -0.384 (inactive). For the same molecule, the composite z-score in experiment [2] was 1.31.

The record behind these values is PubChem BioAssay.
